Results taken from PubChem BioAssay (NCI).
About 83,000 compounds went through this panel and 20% of them were active in at least one assay; those are over-represented in the sample as a whole.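 Single-dose data. Exposure time 48 hours. Values below 10 considered active.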 Unmarked numbers belong to inactive results. The source made the active and inactive calls.

What was measured:
Assay in all cases: NCI-60 one-dose screen, 48 h (100 = growth as untreated, 0 = no growth, -100 = all killed)
Settings in all cases: 10 µM
DU-145 prostate = tested on: DU-145 prostate
K-562 leukemia = tested on: K-562 leukemia
MALME-3M melanoma = tested on: MALME-3M melanoma
MDA-MB-231 breast = tested on: MDA-MB-231 breast
RXF 393 renal = tested on: RXF 393 renal
SF-268 CNS = tested on: SF-268 CNS
SF-295 CNS = tested on: SF-295 CNS
SF-539 CNS = tested on: SF-539 CNS
UACC-257 melanoma = tested on: UACC-257 melanoma
M14 melanoma = tested on: M14 melanoma
HCT-15 colon = tested on: HCT-15 colon
HT29 colon = tested on: HT29 colon
SNB-75 CNS = tested on: SNB-75 CNS
SNB-19 CNS = tested on: SNB-19 CNS
U251 CNS = tested on: U251 CNS
PC-3 prostate = tested on: PC-3 prostate
SK-MEL-5 melanoma = tested on: SK-MEL-5 melanoma
UACC-62 melanoma = tested on: UACC-62 melanoma
SK-MEL-28 melanoma = tested on: SK-MEL-28 melanoma
LOX IMVI melanoma = tested on: LOX IMVI melanoma

Row | Compound | growth (DU-145 prostate) | growth (K-562 leukemia) | growth (MALME-3M melanoma) | growth (MDA-MB-231 breast) | growth (RXF 393 renal) | growth (SF-268 CNS) | growth (SF-295 CNS) | growth (SF-539 CNS) | growth (UACC-257 melanoma) | growth (M14 melanoma) | growth (HCT-15 colon) | growth (HT29 colon) | growth (SNB-75 CNS) | growth (SNB-19 CNS) | growth (U251 CNS) | growth (PC-3 prostate) | growth (SK-MEL-5 melanoma) | growth (UACC-62 melanoma) | growth (SK-MEL-28 melanoma) | growth (LOX IMVI melanoma)
1 | COc1cc2c(cc1OC)/C(=C\c1sc(Nc3ccc(O)cc3)nc1O)C(C(=O)O)=N2 | 6.39% (active) | 11.2% | 12.8% | 29.8% | 25% | 54.2% | 11.9% | -20.2% (active) | 48.8% | 4.93% (active) | 24.1% | 10% | -16.4% (active) | 24.3% | 18.6% | 19.1% | 14.4% | 20% | 47.6% | 
2 | Cc1ccc(F)cc1N/C=c1\s/c(=C(\C#N)C(=O)Nc2ccccc2)n(-c2ccccc2)c1=O | 54.5% | 83.4% | 53% | 2.68% (active) | 6.54% (active) | 69.5% | 47.8% | 27% | 99% | 82.4% | 64.9% | 72.9% | 3.2% (active) | 36.2% | 74.2% | 74.5% | 71.8% | 98.2% | 95.7% | 
3 | CO[C@H]1CSS[C@@H]1Cn1nc(-c2ccc(Oc3ccccc3)cc2)c2c(N)ncnc21 | 38.3% | 7.28% (active) | -38.2% (active) | 9.69% (active) | 18.6% | 32.4% | 35.4% | 36.1% | -3.47% (active) | -93% (active) | 22.1% | 17.2% | 104% | 29.6% | 24.6% | 41.2% | -4.24% (active) | -69.5% (active) | -35.8% (active) | 
4 | COc1cc2c(c(OC)c1OC)C(=O)CC(c1cccc(NC(=O)c3cccc(N)c3)c1)O2 (configuration not stated) | 83% | 47.5% | 78.8% | 68.3% | 100% | 81.7% | 92.8% | 95.3% | 93.4% | 96.5% | 64.9% | 94.7% | 77.6% | 86.1% | 81.1% | 70.9% | 61.9% | 70.2% | 100% | 
5 | C=C1CCC2C3(C)COC(c4cccc(F)c4)OC3CCC2(C)C1CC(O)C1=CCOC1=O (configuration not stated) | 72.8% | 24.1% | 90.8% | 67.5% | 57.2% | 106% | 74.5% | 84.8% | 72.7% | 61.1% | 8.31% (active) | 34.7% | 74.2% | 95.4% | 70.2% | 45.1% | 60.1% | 64.6% | 64.1% | 
6 | COc1ccc(NC(=O)Nc2ccc(OCC(=O)N=Nc3c(O)[nH]c4ccc([N+](=O)[O-])cc34)cc2)cc1 | 91% | 95.7% | 94.5% | 56% | 107% | 63.7% | 100% | 73.3% | 107% | 118% | 106% | 95.2% | 72.4% | 40.4% | 25% | 81.9% | 96% | 104% | 115% | 
7 | Cc1ccc2nc3c(nc2c1)c1cc(I)ccc1n3CCN(C)C | 13% | 4.47% (active) | 9.73% (active) | 14.8% | 29.8% | 45.4% | 17.3% | 26.4% | 41.9% | 16.3% | 10.1% | 14.4% | 30.6% | 24.9% | 24.2% | 26% | 48.1% | 59.1% | 11.9% | 
8 | C=C1CCC2C3(C)COC(c4ccccc4F)OC3CCC2(C)C1C/C=C1/C(=O)OCC1O (configuration not stated) | -27.8% (active) | 12.3% | -76.8% (active) | -54% (active) | -68.5% (active) | 58% | -36.1% (active) | -87.5% (active) | -77.6% (active) | -54.1% (active) | -20% (active) | -14.6% (active) | -58.3% (active) | -93.4% (active) | -95.4% (active) | -17.5% (active) | -91.1% (active) | -7.01% (active) | -66.1% (active) | 
9 | COc1cc(OC(F)(F)F)ccc1C(=O)Nc1sc2c(c1C#N)CCC(=O)C2 | 103% | 11% | 85% | 66.7% | 22.8% | 96.6% | 60.7% | 8.76% (active) | 98% | 64.4% | 14.6% | 95% | 93.7% | 91.8% | 7.29% (active) | 37.6% | 72.3% | 65.6% | 121% | 64.7%
10 | Nc1nc2c(F)c(F)c(F)c(F)c2s1 | 114% | 93.1% | 103% | 116% | 109% | 97.8% | 96% | 99% | 104% | 113% | 102% | 104% | 83.1% | 99.8% | 96.5% | 104% | 95.7% | 96.6% | 109% | 
11 | COC(=O)C(Cc1ccc(O)c(O)c1)NC(=O)C(CSC/C=C(\C)CCCC(C)CCCC(C)CCCC(C)C)NC(C)=O (configuration not stated) | 75.5% | 5.33% (active) | 87.4% | 38.1% | 48.3% | 27.6% | 1.8% (active) | -34.7% (active) | 56.4% | 13.9% | 15.5% | 40.5% | 42.8% | 10.8% | 4.85% (active) | 2.28% (active) | 36.8% | 13% | 25.1% | 19.7%
12 | CO[C@@H]1CSSC1Cn1nc(-c2ccc(Oc3ccccc3)cc2)c2c(N)ncnc21 (some centres not stated) | 49.8% | 4.87% (active) | 8.55% (active) | 52.1% | 28.8% | 39.5% | 47.8% | 44.1% | 10.9% | -90.6% (active) | 37.2% | 28.5% | 97.9% | 69.1% | 49.5% | 43.6% | 7.95% (active) | -53.9% (active) | -34.4% (active) | 
13 | Cc1cc2nc3c4ccccc4n(CCO)c3nc2cc1C | 58% | 74.4% | 37.8% | 18.5% | 38.6% | 78.1% | 66% | 37.1% | 91.7% | 84.6% | 71.2% | 98.1% | 73.6% | 87.7% | 64.7% | 57.3% | 81.6% | 73.8% | 91% | 
14 | CC1=C2C(=C[C@@](C)(COCOCCCl)[C@@H]2O)C(=O)[C@](C)(O)C12CC2 | -11.1% (active) | 8.32% (active) | -84.9% (active) | -44.7% (active) | -78.4% (active) | -9.66% (active) | -30.2% (active) | -65% (active) | -30.3% (active) | -16% (active) | -38.9% (active) | -11.9% (active) | -53.2% (active) | -24.4% (active) | 1.56% (active) | 0.191% (active) | -62.3% (active) | -87% (active) | -82.7% (active) | -82.2% (active)
15 | Clc1ccc(/C=N/Nc2ncnc3sc4c(c23)CCN(Cc2ccccc2)C4)cc1 | 3.38% (active) | 1.43% (active) | -66.9% (active) | -65.8% (active) | 31.5% | -31.2% (active) | -81.6% (active) | -87.1% (active) | -15.5% (active) | -63.2% (active) | -25.1% (active) | -75.3% (active) | -85% (active) | 18.4% | -83.8% (active) | -59.7% (active) | 38.9% | 18.9% | -19% (active) | 
16 | C/C(=C\CSc1ccccc1C(=O)O)CCCC(C)CCCC(C)CCCC(C)C (configuration not stated) | 67.1% | 36.2% | 86.4% | 75.9% | 87.8% | 51.5% | 40.6% | 61.1% | 80.7% | 60% | 21.5% | 59.4% | 114% | 80.4% | 46.8% | 41% | 24.8% | 42.5% | 71.5% | 
